Tests used:
Test in all cases: DAPPL (digital affinity profiling via proximity ligation, sequencing); 10 mM Tris-HCl pH 7.5, 50 mM NaCl, 1 mM DTT, 4% glycerol, room temperature, 30 min; GST-TFs on glutathione beads, 16-mer random dsDNA library, 0.1% formaldehyde crosslink after washing; high values mean tight binding
[1] = target: T1, FLI1 (Homo sapiens, UniProt Q01543 1-452); conditions: protein: recombinant; tags: N-terminal GST; dsDNA, one strand shown
T1 sequence: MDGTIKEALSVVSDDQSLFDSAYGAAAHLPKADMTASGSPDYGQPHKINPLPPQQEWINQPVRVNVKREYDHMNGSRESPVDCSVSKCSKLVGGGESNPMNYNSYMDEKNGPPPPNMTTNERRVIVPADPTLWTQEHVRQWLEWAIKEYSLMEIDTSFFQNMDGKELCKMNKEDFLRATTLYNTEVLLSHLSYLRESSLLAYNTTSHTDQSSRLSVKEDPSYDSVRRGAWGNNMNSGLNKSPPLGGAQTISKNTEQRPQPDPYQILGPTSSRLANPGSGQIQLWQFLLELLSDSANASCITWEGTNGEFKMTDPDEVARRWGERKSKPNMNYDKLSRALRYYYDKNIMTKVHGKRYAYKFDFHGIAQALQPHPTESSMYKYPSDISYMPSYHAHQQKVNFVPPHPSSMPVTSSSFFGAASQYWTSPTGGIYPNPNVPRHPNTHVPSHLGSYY
In short: (§1)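 Sequencing on an Illumina NextSeq500 followed washing, crosslinking with 0.1% formaldehyde, proximity ligation (BsaI/T4 ligase, 1 h, 37 °C) and PCR amplification of pools that had been incubated for 30 min at room temperature with 200 nmole of a random double-stranded 16-mer DNA library in Tris/NaCl/DTT/glycerol buffer. Each pool held DNA-barcoded human transcription factors, expressed in yeast as GST fusions and captured on glutathione beads, plus a tag-only sample. Binding signal is a hexamer's read frequency for a factor divided by its frequency in the tag-only sample.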

[2] = target: T2, ELK1 (Homo sapiens, UniProt P19419 1-428); conditions: protein: recombinant; tags: N-terminal GST; dsDNA, one strand shown
T2 sequence: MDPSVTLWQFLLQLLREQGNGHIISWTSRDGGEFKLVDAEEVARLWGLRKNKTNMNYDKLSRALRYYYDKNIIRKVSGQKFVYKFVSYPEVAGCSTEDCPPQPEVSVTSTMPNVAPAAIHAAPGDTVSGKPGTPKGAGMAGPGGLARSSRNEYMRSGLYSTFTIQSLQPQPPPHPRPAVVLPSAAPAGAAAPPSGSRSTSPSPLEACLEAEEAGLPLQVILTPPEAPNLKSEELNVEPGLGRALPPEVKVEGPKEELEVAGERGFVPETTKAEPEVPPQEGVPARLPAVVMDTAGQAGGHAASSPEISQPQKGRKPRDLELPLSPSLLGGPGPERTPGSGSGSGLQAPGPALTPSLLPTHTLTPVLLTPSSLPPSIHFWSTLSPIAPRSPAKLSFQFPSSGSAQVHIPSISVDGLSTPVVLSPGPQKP
In short: as §1

[3] = target: T3, GABPA (Homo sapiens, UniProt Q06546 1-454); conditions: protein: recombinant; tags: N-terminal GST; dsDNA, one strand shown
T3 sequence: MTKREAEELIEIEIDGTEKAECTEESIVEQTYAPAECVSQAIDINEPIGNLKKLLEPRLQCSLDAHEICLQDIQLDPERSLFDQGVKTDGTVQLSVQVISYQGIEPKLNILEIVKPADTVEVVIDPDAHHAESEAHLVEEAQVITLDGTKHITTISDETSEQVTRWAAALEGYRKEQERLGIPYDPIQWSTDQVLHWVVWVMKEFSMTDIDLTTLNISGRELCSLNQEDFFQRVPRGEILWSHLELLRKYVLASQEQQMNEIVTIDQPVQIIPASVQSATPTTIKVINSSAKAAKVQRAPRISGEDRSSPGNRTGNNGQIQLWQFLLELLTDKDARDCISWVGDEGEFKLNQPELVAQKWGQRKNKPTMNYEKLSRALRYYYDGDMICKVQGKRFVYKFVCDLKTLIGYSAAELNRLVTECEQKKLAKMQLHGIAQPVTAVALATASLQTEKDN
In short: as §1

[4] = target: T4, ERG (Homo sapiens, UniProt P11308 1-479); conditions: protein: recombinant; tags: N-terminal GST; dsDNA, one strand shown
T4 sequence: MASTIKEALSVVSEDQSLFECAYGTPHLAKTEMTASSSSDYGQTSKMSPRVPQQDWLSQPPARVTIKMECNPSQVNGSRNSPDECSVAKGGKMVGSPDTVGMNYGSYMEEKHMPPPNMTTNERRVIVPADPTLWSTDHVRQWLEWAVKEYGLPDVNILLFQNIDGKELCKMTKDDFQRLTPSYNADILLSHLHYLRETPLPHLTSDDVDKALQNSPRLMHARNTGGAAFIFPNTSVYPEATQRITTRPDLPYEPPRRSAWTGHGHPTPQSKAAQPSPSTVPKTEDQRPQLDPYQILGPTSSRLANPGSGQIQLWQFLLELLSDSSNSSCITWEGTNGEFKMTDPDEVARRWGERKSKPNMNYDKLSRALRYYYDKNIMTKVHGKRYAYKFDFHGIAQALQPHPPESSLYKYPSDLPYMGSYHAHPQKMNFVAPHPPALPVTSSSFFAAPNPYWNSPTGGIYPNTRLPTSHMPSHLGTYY
In short: as §1

[5] = target: ELF1 (Homo sapiens, UniProt P32519 1-619); conditions: protein: recombinant; tags: N-terminal GST; dsDNA, one strand shown
In short: as §1

[6] = target: T5, EHF (Homo sapiens, UniProt Q9NZC4 1-300); conditions: protein: recombinant; tags: N-terminal GST; dsDNA, one strand shown
T5 sequence: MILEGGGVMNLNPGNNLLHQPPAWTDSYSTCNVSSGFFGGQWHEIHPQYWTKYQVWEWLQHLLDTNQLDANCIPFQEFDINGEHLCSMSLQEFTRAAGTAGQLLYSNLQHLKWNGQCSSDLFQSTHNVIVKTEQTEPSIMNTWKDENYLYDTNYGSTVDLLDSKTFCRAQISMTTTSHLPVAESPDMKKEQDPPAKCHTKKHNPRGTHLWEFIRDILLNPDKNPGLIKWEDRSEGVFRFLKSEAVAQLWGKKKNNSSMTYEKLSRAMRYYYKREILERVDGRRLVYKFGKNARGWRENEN
In short: as §1

[7] = target: SPI1 (Homo sapiens, UniProt P17947 1-270); conditions: protein: recombinant; tags: N-terminal GST; dsDNA, one strand shown
In short: as §1

[8] = target: SPIB (Homo sapiens, UniProt Q01892 1-262); conditions: protein: recombinant; tags: N-terminal GST; dsDNA, one strand shown
In short: as §1

[9] = target: T6, ELK3 (Homo sapiens, UniProt P41970 1-407); conditions: protein: recombinant; tags: N-terminal GST; dsDNA, one strand shown
T6 sequence: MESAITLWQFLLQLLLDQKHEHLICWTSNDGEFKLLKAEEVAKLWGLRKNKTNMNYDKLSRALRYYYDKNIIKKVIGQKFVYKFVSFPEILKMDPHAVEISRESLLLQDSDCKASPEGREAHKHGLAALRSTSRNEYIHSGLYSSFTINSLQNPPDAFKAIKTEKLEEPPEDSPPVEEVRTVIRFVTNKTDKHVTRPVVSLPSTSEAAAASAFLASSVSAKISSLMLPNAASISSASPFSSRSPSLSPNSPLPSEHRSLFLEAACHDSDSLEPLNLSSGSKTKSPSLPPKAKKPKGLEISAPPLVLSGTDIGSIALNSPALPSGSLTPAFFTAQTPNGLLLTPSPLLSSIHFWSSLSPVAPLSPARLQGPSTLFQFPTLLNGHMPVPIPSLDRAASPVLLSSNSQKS
In short: as §1

[10] = target: T7, FEV (Homo sapiens, UniProt Q99581 1-238); conditions: protein: recombinant; tags: N-terminal GST; dsDNA, one strand shown
T7 sequence: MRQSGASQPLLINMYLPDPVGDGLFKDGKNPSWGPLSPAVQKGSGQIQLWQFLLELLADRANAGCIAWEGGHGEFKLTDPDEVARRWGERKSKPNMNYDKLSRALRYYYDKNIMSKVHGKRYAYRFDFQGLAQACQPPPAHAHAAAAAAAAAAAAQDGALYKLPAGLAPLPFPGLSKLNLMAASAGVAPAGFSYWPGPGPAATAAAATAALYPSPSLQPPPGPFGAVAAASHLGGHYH
In short: as §1

[11] = target: ETV5 (Homo sapiens, UniProt P41161 1-510); conditions: protein: recombinant; tags: N-terminal GST; dsDNA, one strand shown
In short: as §1

[12] = target: HSF1 (Homo sapiens, UniProt Q00613 1-529); conditions: protein: recombinant; tags: N-terminal GST; chain copies: 3; dsDNA, one strand shown
In short: as §1

[13] = target: T8, SPIC (Homo sapiens, UniProt Q8N5J4 1-248); conditions: protein: recombinant; tags: N-terminal GST; dsDNA, one strand shown
T8 sequence: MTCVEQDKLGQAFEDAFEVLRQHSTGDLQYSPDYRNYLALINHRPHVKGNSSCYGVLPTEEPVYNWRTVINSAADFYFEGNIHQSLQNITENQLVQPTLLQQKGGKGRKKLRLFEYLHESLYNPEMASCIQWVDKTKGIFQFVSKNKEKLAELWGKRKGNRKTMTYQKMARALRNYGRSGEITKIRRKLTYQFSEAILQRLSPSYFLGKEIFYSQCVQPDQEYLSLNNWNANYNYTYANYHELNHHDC
In short: as §1

[14] = target: ELF4 (Homo sapiens, UniProt Q99607 1-663); conditions: protein: recombinant; tags: N-terminal GST; dsDNA, one strand shown
In short: as §1

[15] = target: T9, ELK4 (Homo sapiens, UniProt P28324-2 1-405); conditions: protein: recombinant; tags: N-terminal GST; dsDNA, one strand shown
T9 sequence: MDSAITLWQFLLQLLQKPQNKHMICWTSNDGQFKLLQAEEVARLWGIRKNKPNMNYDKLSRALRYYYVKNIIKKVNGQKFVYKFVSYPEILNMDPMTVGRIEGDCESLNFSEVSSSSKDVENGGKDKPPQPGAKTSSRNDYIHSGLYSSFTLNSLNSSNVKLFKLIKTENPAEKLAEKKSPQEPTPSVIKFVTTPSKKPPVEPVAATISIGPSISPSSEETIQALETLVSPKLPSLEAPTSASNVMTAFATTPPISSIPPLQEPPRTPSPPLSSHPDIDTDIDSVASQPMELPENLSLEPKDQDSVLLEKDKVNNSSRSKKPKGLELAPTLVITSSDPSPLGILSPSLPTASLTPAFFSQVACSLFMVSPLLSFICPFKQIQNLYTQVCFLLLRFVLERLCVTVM
In short: as §1

[16] = target: T10, ETV2 (Homo sapiens, UniProt O00321 1-342); conditions: protein: recombinant; tags: N-terminal GST; dsDNA, one strand shown
T10 sequence: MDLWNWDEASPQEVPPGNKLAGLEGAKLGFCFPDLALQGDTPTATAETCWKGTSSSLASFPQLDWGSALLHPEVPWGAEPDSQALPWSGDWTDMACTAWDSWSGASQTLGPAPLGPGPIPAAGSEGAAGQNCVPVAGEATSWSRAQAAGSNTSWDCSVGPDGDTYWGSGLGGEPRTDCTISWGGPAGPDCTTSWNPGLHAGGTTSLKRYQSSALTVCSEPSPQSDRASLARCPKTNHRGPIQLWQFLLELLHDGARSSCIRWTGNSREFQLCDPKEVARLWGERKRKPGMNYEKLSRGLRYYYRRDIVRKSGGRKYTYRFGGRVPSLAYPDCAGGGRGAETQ
In short: as §1

[17] = target: T11, ELF3 (Homo sapiens, UniProt P78545 1-371); conditions: protein: recombinant; tags: N-terminal GST; dsDNA, one strand shown
T11 sequence: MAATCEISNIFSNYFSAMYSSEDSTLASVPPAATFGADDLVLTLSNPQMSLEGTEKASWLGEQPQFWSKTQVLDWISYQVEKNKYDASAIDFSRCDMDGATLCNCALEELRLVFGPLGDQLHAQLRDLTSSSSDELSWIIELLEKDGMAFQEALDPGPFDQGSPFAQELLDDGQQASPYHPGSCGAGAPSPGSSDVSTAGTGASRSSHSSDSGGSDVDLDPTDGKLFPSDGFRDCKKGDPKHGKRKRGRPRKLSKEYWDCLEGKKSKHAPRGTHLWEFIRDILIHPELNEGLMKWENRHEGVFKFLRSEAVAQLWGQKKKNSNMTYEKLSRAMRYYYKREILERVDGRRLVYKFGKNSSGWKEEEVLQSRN
In short: as §1

[18] = target: CRX (Homo sapiens, UniProt O43186 1-299); conditions: protein: recombinant; tags: N-terminal GST; dsDNA, one strand shown
In short: as §1

[19] = target: ETV1 (Homo sapiens, UniProt P50549 1-477); conditions: protein: recombinant; tags: N-terminal GST; dsDNA, one strand shown
In short: as §1

Sequence of ETV1 (P50549 whole entry): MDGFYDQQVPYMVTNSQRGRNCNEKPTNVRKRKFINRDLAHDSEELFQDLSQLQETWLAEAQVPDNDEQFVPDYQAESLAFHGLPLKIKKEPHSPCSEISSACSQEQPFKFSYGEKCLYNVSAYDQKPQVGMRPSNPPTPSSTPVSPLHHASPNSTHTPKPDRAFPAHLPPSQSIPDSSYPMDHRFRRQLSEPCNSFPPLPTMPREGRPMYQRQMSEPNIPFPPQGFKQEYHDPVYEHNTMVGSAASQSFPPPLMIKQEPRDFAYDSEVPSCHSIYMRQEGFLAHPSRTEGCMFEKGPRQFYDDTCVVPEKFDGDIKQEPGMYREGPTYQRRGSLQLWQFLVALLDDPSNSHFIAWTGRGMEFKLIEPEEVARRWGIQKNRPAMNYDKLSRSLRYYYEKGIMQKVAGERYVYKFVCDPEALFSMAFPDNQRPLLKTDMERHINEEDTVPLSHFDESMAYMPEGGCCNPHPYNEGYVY
Sequence of SPIB (Q01892 whole entry): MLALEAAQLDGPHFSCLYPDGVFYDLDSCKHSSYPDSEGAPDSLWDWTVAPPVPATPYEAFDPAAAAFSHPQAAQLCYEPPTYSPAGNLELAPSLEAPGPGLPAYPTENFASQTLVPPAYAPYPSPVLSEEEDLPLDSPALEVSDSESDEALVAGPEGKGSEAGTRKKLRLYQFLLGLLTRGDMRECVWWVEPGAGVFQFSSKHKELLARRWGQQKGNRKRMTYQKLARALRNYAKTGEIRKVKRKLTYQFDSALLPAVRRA
Sequence of ELF1 (P32519 whole entry): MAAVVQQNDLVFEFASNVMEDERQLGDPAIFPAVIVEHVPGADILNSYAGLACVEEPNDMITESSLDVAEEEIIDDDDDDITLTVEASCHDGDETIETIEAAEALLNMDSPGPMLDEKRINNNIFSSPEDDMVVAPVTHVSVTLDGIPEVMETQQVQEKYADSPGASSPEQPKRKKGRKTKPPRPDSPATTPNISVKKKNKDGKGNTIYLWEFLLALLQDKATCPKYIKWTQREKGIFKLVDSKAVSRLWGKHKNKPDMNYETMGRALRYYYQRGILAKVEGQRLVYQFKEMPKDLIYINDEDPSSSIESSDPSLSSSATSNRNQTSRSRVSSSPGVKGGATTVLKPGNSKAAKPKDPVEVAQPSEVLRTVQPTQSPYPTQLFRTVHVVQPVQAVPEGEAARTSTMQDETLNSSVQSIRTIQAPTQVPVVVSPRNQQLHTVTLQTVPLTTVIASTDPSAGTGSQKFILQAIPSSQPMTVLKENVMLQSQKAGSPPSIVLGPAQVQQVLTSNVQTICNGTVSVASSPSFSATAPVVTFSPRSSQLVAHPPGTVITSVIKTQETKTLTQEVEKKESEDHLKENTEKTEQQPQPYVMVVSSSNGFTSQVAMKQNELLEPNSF
Sequence of CRX (O43186 whole entry): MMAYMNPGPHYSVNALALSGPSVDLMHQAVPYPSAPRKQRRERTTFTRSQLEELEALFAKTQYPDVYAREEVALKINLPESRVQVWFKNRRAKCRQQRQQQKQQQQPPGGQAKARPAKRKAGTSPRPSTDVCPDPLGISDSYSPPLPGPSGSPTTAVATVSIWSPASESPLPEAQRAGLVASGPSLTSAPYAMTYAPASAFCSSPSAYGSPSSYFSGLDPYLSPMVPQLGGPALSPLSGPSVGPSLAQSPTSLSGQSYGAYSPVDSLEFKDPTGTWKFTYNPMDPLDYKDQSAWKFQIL
Sequence of HSF1 (Q00613 whole entry): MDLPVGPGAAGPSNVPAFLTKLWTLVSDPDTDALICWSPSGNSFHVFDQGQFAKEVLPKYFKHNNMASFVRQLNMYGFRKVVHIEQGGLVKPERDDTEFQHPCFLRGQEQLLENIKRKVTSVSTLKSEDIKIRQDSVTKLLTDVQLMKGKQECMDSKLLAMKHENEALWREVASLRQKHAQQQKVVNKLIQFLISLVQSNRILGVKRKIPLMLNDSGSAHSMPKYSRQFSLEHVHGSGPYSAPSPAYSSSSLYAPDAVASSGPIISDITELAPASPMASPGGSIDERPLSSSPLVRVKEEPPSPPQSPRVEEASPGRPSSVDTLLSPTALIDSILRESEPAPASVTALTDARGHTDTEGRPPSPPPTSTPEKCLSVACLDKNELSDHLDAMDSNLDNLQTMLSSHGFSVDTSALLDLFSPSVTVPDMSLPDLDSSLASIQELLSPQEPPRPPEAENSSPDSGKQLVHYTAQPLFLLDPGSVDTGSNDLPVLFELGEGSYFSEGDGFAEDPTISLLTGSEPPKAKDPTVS
Sequence of ETV5 (P41161 whole entry): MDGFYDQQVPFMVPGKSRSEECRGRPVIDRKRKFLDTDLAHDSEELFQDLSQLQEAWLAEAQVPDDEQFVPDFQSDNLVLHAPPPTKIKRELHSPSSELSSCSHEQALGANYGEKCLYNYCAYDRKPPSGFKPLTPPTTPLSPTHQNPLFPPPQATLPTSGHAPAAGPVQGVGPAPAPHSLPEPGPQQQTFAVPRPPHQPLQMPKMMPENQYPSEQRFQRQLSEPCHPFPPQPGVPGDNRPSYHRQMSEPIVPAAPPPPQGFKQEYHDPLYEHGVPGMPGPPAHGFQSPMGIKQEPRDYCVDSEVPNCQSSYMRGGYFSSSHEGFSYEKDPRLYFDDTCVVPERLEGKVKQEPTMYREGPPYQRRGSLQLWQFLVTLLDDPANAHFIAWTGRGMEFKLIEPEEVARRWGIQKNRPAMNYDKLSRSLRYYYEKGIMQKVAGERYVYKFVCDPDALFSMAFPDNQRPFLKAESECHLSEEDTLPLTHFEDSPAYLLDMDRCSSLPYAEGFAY
Sequence of ELF4 (Q99607 whole entry): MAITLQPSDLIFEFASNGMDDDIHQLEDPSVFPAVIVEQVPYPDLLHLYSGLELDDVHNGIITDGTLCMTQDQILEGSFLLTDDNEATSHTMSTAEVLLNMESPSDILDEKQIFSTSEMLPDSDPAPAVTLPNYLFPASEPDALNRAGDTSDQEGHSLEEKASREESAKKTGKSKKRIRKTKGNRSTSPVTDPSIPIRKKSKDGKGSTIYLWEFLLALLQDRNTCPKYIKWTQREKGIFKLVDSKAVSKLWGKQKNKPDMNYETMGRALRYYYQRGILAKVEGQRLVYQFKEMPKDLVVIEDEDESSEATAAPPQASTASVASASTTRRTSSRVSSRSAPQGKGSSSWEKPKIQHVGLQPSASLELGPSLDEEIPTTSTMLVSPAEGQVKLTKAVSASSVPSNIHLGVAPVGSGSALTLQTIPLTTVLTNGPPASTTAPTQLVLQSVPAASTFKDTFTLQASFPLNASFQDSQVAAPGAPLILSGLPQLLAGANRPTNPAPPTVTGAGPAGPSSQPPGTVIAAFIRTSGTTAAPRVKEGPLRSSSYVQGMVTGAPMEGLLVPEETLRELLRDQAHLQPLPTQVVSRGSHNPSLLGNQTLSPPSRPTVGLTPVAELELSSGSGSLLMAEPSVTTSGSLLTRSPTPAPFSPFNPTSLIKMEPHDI

In the case of TGAATA, the binding signal [1] is reported as 1.05 fold enrichment (6-mer frequency, TF over GST control), the binding signal [2] is reported as 1.11 fold enrichment (6-mer frequency, TF over GST control) and the binding signal [3] is reported as 1.2 fold enrichment (6-mer frequency, TF over GST control). The binding signal [4] was 1.08 fold enrichment (6-mer frequency, TF over GST control), the binding signal [5] was 1.1 fold enrichment (6-mer frequency, TF over GST control) and the binding signal [6] was 1.12 fold enrichment (6-mer frequency, TF over GST control). The binding signal [7] was 1.08 fold enrichment (6-mer frequency, TF over GST control), the binding signal [8] was 1.05 fold enrichment (6-mer frequency, TF over GST control) and the binding signal [9] was 1.06 fold enrichment (6-mer frequency, TF over GST control). The binding signal [10] was 1.06 fold enrichment (6-mer frequency, TF over GST control), the binding signal [11] was 1.13 fold enrichment (6-mer frequency, TF over GST control) and the binding signal [12] was 1.24 fold enrichment (6-mer frequency, TF over GST control). The binding signal [13] was 1.22 fold enrichment (6-mer frequency, TF over GST control), the binding signal [14] was 1.13 fold enrichment (6-mer frequency, TF over GST control) and the binding signal [15] was 1.12 fold enrichment (6-mer frequency, TF over GST control). The binding signal [16] was 1 fold enrichment (6-mer frequency, TF over GST control), the binding signal [17] was 1.08 fold enrichment (6-mer frequency, TF over GST control) and the binding signal [18] was 1.16 fold enrichment (6-mer frequency, TF over GST control). The binding signal [19] was 1.15 fold enrichment (6-mer frequency, TF over GST control).

— paper PMC7862700, “An all-to-all approach to the identification of sequence-specific readers for epigenetic DNA modifications on cytosine”
